Compound activity from PubChem.
Rows were chosen to be rich in hits. Some 21% of all compounds tested hit in one or more screens of this group.
NS1 function inh = blocks influenza NS1 protein function; Potency, µM (series often up to 46.1 µM), inactives show top-dose activity, positive = more growth; hit rate 0.4% among 270,000; AID 2326; calls by dose curve; note: potency is the fitted concentration of half-maximal effect; actives are rising curves; nearly all actives have a fitted effect of over 50% in size
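In this qHTS, NS1 from influenza A is expressed in budding yeast, where it slows growth. Cells are switched from glucose to 2% galactose medium (pH 6.0, -URA), treated with compound, and growth recovery is read at OD600.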
Sm TGR inh = inhibitors of Schistosoma mansoni thioredoxin glutathione reductase; Q962Y6; purified TGR, DTNB reduction, TNB absorbance 405 nm; Potency, µM (top dose mostly 114 µM), for the others: at the top dose activity change, negative = inhibition, hits mostly inhibitors; hit rate 3% among 360,000; note: potency is the fitted concentration of half-maximal effect; % is set by controls: 0 for no effect and ±100 for the full control effect; nearly all actives have a fitted effect of over 60% in size
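First, TGR (20 nM dispensed) and NADPH were mixed with compound. Second, a 15 min room-temperature incubation followed. Third, further NADPH and then DTNB were added to start the reaction. Finally, TNB absorbance was monitored kinetically.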
Pf growth 48h = inhibits P. falciparum growth in the first generation, 48 h; Potency, µM (titrated, usually from 28.7 µM), inactives show at the top dose activity change, negative = inhibition, usual class: inhibitors; P. falciparum luciferase growth in erythrocytes, 48 h; AID 504832; hit rate 5.9% among 310,000; note: potency is the fitted concentration of half-maximal effect; % is set by controls: 0 for no effect and ±100 for the full control effect
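Luciferase-expressing P. falciparum in infected erythrocytes (2% hematocrit, 0.1% parasitemia final) in RPMI 1640/0.5% Albumax were exposed to compound for 48 hours at 37 C, 5% CO2; growth read as luminescence.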
CHX counter = counter-screen for Shiga toxin inhibitors: cycloheximide protein synthesis inhibition; hit rate 12% among 300,000; cell reporter, cycloheximide protein synthesis inhibition counterscreen; AID 2314; max response, %; in the data active = max response mostly above about 13%, no sharp cut-off; inactive = mostly below about 14%; note: read at 38.3 µM for the half of the compounds with a filed dose; 0% is about no effect
Shiga inhibitor = blocks Shiga toxin action in Vero cells. Vero cells, Shiga toxin protein synthesis inhibition reporter. inhibition, % at 38.7 µM. hit rate 9.2% among 290,000. AID 2315; in the data active = inhibition mostly above about 28%, no sharp cut-off; inactive = mostly below about 43%; note: 0% is about no effect
Pf growth 96h = P. falciparum growth inhibition at 96 hours. P. falciparum luciferase reporter growth, 96 h. Potency, µM (series often up to 28.7 µM), for inactives: at the top dose activity change, negative = inhibition, actives largely listed as inhibitors. hit rate 6.9% among 320,000. AID 504834; note: potency is the fitted concentration of half-maximal effect; % is set by controls: 0 for no effect and ±100 for the full control effect
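Erythrocytes infected with luciferase-expressing P. falciparum were dispensed at 2% hematocrit and 0.05% parasitemia (final), then incubated with compounds 96 hours at 37 C in 5% CO2. Luminescence after detection reagent addition reported growth.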
Starred values were filed as active, the others as inactive; i = inactive; ? = inconclusive; . = no result given; + = active, no number. Unless noted, calls come from the whole dose curve; as a rule, active = well fitted curve in the direction sought with a large enough effect; inconclusive = small, poorly fitted or top-dose-only effect, or another doubt; inactive = no such curve, though single readings can be large; an effect the other way counts as inactive or inconclusive.

SMILES	NS1 function inh	Sm TGR inh	Pf growth 48h	CHX counter	Shiga inhibitor	Pf growth 96h
Cc1nc(-c2ccccc2)sc1C1(C)CC(c2ccc([N+](=O)[O-])cc2)=NO1 (configuration not stated)	0%	?	43%	-3	-2	50%
COc1ccc(NC(=O)CSc2nc(O)cc(=O)n2-c2ccccc2)cc1	27%	3%	1%	14	-7	40%
Cc1onc(-c2ccccc2)c1C(=O)NC1CCC(C)CC1 (configuration not stated)	.	-4%	?	.	.	?
CCOC(=O)N1CCN(C(=O)C2CCC(=O)N(CCCN3CCCC3=O)C2)CC1 (configuration not stated)	-2%	-8%	4%	-2	17	-27%
O=C(O)C1=C[C@H](c2ccccc2)C[C@H](OCc2ccc(CO)cc2)O1	1%	?	53%	8	22	63%
COc1ccc(OC2C(=O)N(Cc3ccc(F)cc3)C2c2ccc(OC)c(OC)c2)cc1 (configuration not stated)	-2%	16%	?	-3	-6	?
CCCCn1c(NC(=O)c2ccco2)c(C(=O)OCC)c2nc3ccccc3nc21	-38%	25µM*	?	-1	-4	?
CC(=O)C1=C(C)NC(=O)CC1c1ccc(F)cc1 (configuration not stated)	4%	.	6%	-4	-9	16%
O=C(NCCc1ccccc1)C(c1cccs1)N(C(=O)CCl)c1ccc(Cl)cc1 (configuration not stated)	-13%	1.1µM*	?	-4	-19	?
Cc1cc(O)c(C)c(O)c1/C=N/NC(=O)c1cccnc1	3%	-3%	?	1	-4	7%
O=C1CCc2cc(S(=O)(=O)NCCC(=O)NC3CCCCC3)ccc2N1	-6%	1%	10%	-2	-2	60%
Cc1cc(=O)n(CC(=O)NCc2ccc(OC(C)C)cc2)c2c1c(C)nn2-c1cccc(F)c1	.	4%	.	.	.	.
CCOC(=O)c1cnc(-n2nc(C)cc2C)nc1NCCO	2%	-15%	?	-2	-4	36%
CC(Cc1ccsc1)NC(=O)CCc1nnc(COc2ccccc2)o1 (configuration not stated)	-3%	0%	0%	19*	18	28%
CCOC(=O)c1c(C)oc2nc(C)nc(NCCc3ccc(OCC)c(OCC)c3)c12	.	-12%	.	.	.	.
CCOC(=O)c1c(C)[nH]c(C)c1S(=O)(=O)Nc1ccc(CN2CCCCC2)cc1	-12%	0%	?	-2	-1	5.9µM*
COc1ccc2cc(/C=N/NC(=O)c3c(Cl)cnn3C)c(Cl)nc2c1	-8%	5%	-4%	-1	5	21%
O=C(Cc1ccc(Br)cc1)N/N=C/c1cccnc1	-14%	-3%	-5%	0	-34	24%
Cc1ccc2c(c1)c(C)c(C)n2CC(O)Cn1nnc2ccccc21 (configuration not stated)	-53%	0%	31%	30*	52	?
Cc1nc2ccc([N+](=O)[O-])cc2[nH]1	.	15%	-4%	9	-2	18%
COc1ccccc1C(=O)NNC(=O)c1ccc(NC(=O)C(C)C)cc1	3%	6%	8%	-4	-8	52%
CCOC(=O)C1CCCN(Cc2cccc(Cl)c2)C1 (configuration not stated)	-7%	-4%	79%	9	-6	.
COC(=O)C1=C(c2ccccc2OCc2ccccc2)C[C@@H]2CC[C@H]1N2C(=O)NCc1ccc([N+](=O)[O-])cc1	.	-2%	12µM*	.	.	?
COc1cc(/C=N/N(C)C)ccc1OC(=O)c1ccco1	.	-1%	-14%	19	-6	3%
O=C(NC(=S)Nc1cccnc1)c1cccc(Br)c1	-39%	16µM*	11%	17*	63*	0%
SMILES	NS1 function inh	Sm TGR inh	Pf growth 48h	CHX counter	Shiga inhibitor	Pf growth 96h
CCC(=O)Nc1sc(C(=O)Nc2ccccc2F)c(C)c1C(=O)OC	-3%	6%	6%	7	52*	2.1µM*
CN(Cc1ccccn1)C(=O)CC1C(=O)NCCN1Cc1cccc(Oc2ccccc2)c1 (configuration not stated)	3%	50µM*	-21%	-5	-6	?
CCCn1c(-c2cccc(Br)c2)nc2ccccc21	.	-2%	.	.	.	.
COC(=O)CCc1sc(NC2CCCCC2)nc1-c1ccc(OC)cc1	-20%	-11%	1%	25*	36	?
CN1CCc2c(sc3nc(NCCO)n(-c4cccc(Cl)c4)c(=O)c23)C1	4%	5%	.	-3	-7	4.7µM*
CC(=O)Nc1ccc(/C=N/NC(=O)c2cc3ccccc3nc2C)cc1	?	4%	9%	7	26	76%
O=C(O)c1ccc(-c2ccc(/C=C3\NC(=O)N(Cc4ccc(Cl)cc4)C3=O)o2)cc1Cl	7%	.	15µM*	11	-6	-4%
CCN1C(=O)/C(=C/c2ccc(N3CCCC3)cc2)NC1=S	?	-22%	18%	66*	24	8.3µM*
O=C(O)C1CCN(c2ccccc2[N+](=O)[O-])CC1	.	15%	28%	4	-12	33%
O=C(O)c1ccccc1NC(=S)NC(=O)c1sc2ccccc2c1Cl	.	0%	22%	18	38	12%
Cn1c(N)c(C(=O)COC(=O)c2cc(C(F)(F)F)nc3ccccc23)c(=O)n(C)c1=O	-1%	-2%	?	-4	-5	?
COc1ccc(-c2noc(C3CCCN(C(=O)c4ccccc4OC)C3)n2)cc1OC (configuration not stated)	-60%	-4%	?	23*	29	?
O=C(C1=C[C@@H]2[C@H]3C(=O)N(c4ccccc4Cl)C(=O)[C@H]3[C@@H](C(=O)c3ccc(Cl)cc3)N2C=C1)c1ccccc1	?	25µM*	?	-4	10	?
Cc1ccc(-n2c(O)cnc2Nc2nc(C)cc(C)n2)cc1	5%	0%	13%	-2	-26	0.29µM*
Cc1ccc2c(c1)[C@H]1[C@H](CO2)[C@H](c2ccccc2)[C@]2(C)C(=O)N(Cc3ccc(Cl)cc3)CC(=O)N12	.	3%	?	.	.	?
Nc1nc2c(F)cccc2s1	0%	-2%	15%	10	-12	0%
CCN(CC)S(=O)(=O)c1ccc(C(=O)Oc2ccc3c(c2)OCO3)cc1	-10%	-3%	-24%	-1	-2	3.3µM*
CC(C)Cn1c(=O)c2sccc2n2c(CCCC(=O)NCC(C)c3ccccc3)nnc12 (configuration not stated)	.	2%	.	.	.	.
CN(C)C(=O)Oc1ccc(-c2cn3cc(C(F)(F)F)ccc3n2)cc1	9%	-19%	110%	20	41*	123%
Nc1ccc2nc3c(=O)n(C4CCCCC4)c(=O)[nH]c3nc2c1	7%	0%	-8%	40*	78*	19%
CC(C)Oc1ccc(C(=O)Nc2c(C(=O)Nc3cccc(F)c3)oc3ccccc23)cc1	.	-9%	.	.	.	.
O=[N+]([O-])c1cccc(-c2nc3ccccc3s/c2=N/O)c1	-40%	6%	123%	19	37	?
CCN(CC)Cc1c(O)ccc2c(=O)c(-c3ccccc3)coc12	14%	1%	54%	31*	.	-27%
CC(C)CCNC(=O)COC(=O)/C=C/c1ccc2ccccc2n1	7%	.	51%	14	42	10%
C/C(=N\NC(=S)NCc1ccccc1)c1cccc(Br)c1	-4%	6%	-9%	49*	68*	0%
COc1ccc(N2C(=O)c3ccccc3NC23CCCC3)cc1	.	-13%	195%	31*	44*	191%
Cc1c(-c2nc(N)nc(C3CC3)c2C)nc(N)nc1C1CC1	-6%	.	.	.	.	.
